# Measurements as given in PubChem BioAssay.
# The other results are listed elsewhere or left out. Values without a mark were called inactive. Active and inactive are the calls of the source.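 The calls were made as follows, unless noted: active = dye signal at least 3 control SD above or below untreated wells in both duplicates, raw fluorescence within 3, either direction; inactive = the rest.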
# Assays:
# [1] = target: Inward rectifier potassium channel 2 (Mus musculus) (UniProt P35561); assay: mouse Kir2.1 channel blockers, retest, confirmation, cell-based, FluxOR thallium flux, duplicate (AID 2032;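 active = Primary-screen hit whose thallium flux fell at least 3 control SD below untreated wells in both duplicates, with normal baseline fluorescence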); conditions: Kir2.1-expressing cells, FluxOR thallium flux fluorescence, at 10 µM; hits give low values
# [2] = nonspecific thallium flux effects in parental HEK293 cells, confirmation, counter-screen for Kir2.1 inhibitor project, cell-based, FluxOR thallium flux, duplicate, single concentration (AID 2105); conditions: FluxOR thallium flux fluorescence, at 10 µM; 0% = unstimulated blank wells;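 as to FluxOR signal as % of negative control (100 = no effect): percent is based on the flux ratio of peak minus minimum fluorescence over baseline F0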
# Sequence of Inward rectifier potassium channel 2 (Mus musculus) (P35561 whole entry, looked up): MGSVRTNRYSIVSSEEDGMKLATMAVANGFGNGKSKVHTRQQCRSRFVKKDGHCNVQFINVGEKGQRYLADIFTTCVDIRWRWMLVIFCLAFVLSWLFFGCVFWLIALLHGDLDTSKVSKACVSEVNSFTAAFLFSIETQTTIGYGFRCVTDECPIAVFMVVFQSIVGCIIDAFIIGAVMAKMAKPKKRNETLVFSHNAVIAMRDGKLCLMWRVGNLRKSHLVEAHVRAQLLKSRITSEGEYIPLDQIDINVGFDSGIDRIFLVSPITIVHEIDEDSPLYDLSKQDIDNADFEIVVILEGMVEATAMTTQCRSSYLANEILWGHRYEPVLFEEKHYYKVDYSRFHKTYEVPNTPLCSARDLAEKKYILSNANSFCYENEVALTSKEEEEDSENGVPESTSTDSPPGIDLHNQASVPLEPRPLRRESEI
SMILES,"Tl flux remaining, % of negative control (hits give low values) [1]",outcome [2],outcome [1],FluxOR signal as % of negative control (100 = no effect) [2]
Cc1cc(C)c(C)c(S(=O)(=O)Nc2ccc(O)cc2)c1C,65.5% (active),inactive,–,–
CCC(=O)OCc1c(C(F)(F)F)nn(C)c1Oc1cccc(C(F)(F)F)c1,–,inactive,inactive,–
CN(Cc1ccccc1)C(=O)CCc1ccccc1,–,inactive,inactive,–
CCCCOC(=O)Cn1c(=O)n(CC(=O)OCCCC)c2cc(C)ccc21,–,inactive,inactive,–
CCC(Cc1ccccc1)NS(=O)(=O)c1ccc2c(c1)NC(=O)CS2 (centres undefined),62% (active),inactive,–,–
CN(Cc1ccccc1)CC(O)COc1ccc(CNCc2cc3ccccc3s2)cc1 (centres undefined),33.5% (active),–,–,74.5% (active)
COc1ccccc1CCNS(=O)(=O)c1cc2c3c(c1)C(C)C(=O)N3CCC2 (centres undefined),62% (active),inactive,–,–
Clc1ccc(-c2cc(C3CCNCC3)[nH]n2)c(Cl)c1,22.5% (active),inactive,–,–
COc1ccc(Nc2ncnc3sc(C)cc23)cc1,–,inactive,inactive,–
CC12CN(Cc3ccccc3)CC(C)(CN(Cc3ccccc3)C1)C2=NO,54.5% (active),inactive,–,–
COc1cccc(CN(C)CC(O)COC(c2ccccc2)c2ccccc2C)c1 (centres undefined),66% (active),inactive,–,–
COc1cccc(CNCCc2c[nH]c3ccccc23)c1OCc1ccccc1F,23.5% (active),inactive,–,–
CC(C)(C)c1cc2cccnc2n1Cc1cccc(F)c1,72% (active),inactive,–,–
NC(N)=Nc1nc(-c2ccccc2)c2cc(Cl)ccc2n1,–,inactive,inactive,–
CSc1c(SCc2ccccc2)cnn(Cc2ccccc2)c1=O,–,inactive,inactive,–
COc1ccccc1-c1n[nH]c2c1[C@H](C)CC[C@H]2C(C)C,–,inactive,inactive,–
c1ccc(CSc2nnc(-c3ccco3)n2Cc2ccccc2)cc1,54% (active),inactive,–,–
COc1ccc2c(c1)C=CC1(O2)N(CCO)c2ccccc2C1(C)C (centres undefined),–,–,inactive,53.5% (active)
O=C(Nc1ccccc1Cl)/C(Cl)=C(\Cl)S(=O)c1ccccc1 (centres undefined),60.5% (active),–,–,57.5% (active)
COc1ccc(CCC(C)N2CCc3ccccc3C2)cc1 (centres undefined),25.5% (active),inactive,–,–
COc1ccc(F)c(-c2nc(CN3CCC(c4ccccc4)CC3)c(C)o2)c1,45.5% (active),inactive,–,–
CCCCCCCCCCOC(=O)Cn1c(COc2ccc(C)cc2)[n+](C)c2ccccc21,–,inactive,inactive,–
COc1cccc(CN(C)CC2CCCN(CCc3ccc(Cl)cc3)C2)c1OC (centres undefined),49% (active),inactive,–,–
COc1cc(/C=N/O)cc(Br)c1OS(=O)(=O)c1ccc(C)cc1,57.5% (active),inactive,–,–
CCN(CC)CCC(c1ccc2c(c1)OCO2)c1c(OC)cc(OC)c2c(-c3ccccc3)cc(=O)oc12 (centres undefined),65.5% (active),inactive,–,–
CC1CN(C(=O)CCC(=O)NCCCN2CCC(Cc3ccccc3)CC2)c2cc(Cl)ccc2O1 (centres undefined),35.5% (active),inactive,–,–
CCCOc1ccc(C(=O)C(CCC(CNCC)C(=O)c2ccc(OCCC)cc2)CNCC)cc1 (centres undefined),48% (active),inactive,–,–
